# Measured values reported in PubChem BioAssay (NCATS).
# Results filed as inconclusive are left out. Where a call stands in place of a potency, no number is given. Activity calls are given as the source filed them. Calls come from the whole dose curve; as a rule, active = well fitted curve in the direction sought with a large enough effect; inconclusive = small, poorly fitted or top-dose-only effect, or another doubt; inactive = no such curve, though single readings can be large; an effect the other way counts as inactive or inconclusive. Peptide text beside a SMILES is read from it. * marks the point of attachment. PhAc = O=C(Cc1ccccc1)*
# Biological target: Aldehyde dehydrogenase, mitochondrial (Homo sapiens) (UniProt P05091)
# Test: qHTS for Inhibitors of the Aldehyde Dehydrogenase Family (ALDH2) Primary screen (AID 2061308); note: nearly all actives have a fitted effect of over 55% in size
# Details: ALDH2 enzyme inhibition qHTS, 1536-well; series mostly up to 56 µM
row,Compound,Potency
1,COc1ccccc1N1CCN(CCCCNC(=O)c2ccc(-c3cscn3)cc2)CC1,inactive
2,CO[C@@H]1[C@@H](O[C@H]2O[C@@H](C)[C@H](O[C@@H]3C[C@](C)(O)[C@H](O)[C@@H](C)O3)[C@@H](N(C)C)[C@@H]2O)[C@@H](CC=O)C[C@@H](C)[C@@H](O[C@H]2CC[C@H](N(C)C)[C@H](C)O2)/C=C/C=C/C[C@@H](C)OC(=O)C[C@H]1O,inactive
3,CCOc1ccc(-c2nc(-c3cccc4c3CCC4NCCO)no2)cc1OCC (stereo not given),inactive
4,CC(C)Nc1nc(Nc2ccccc2)nc(-c2ccccc2)n1,inactive
5,Cc1ccc(Cl)cc1N(CC(=O)Nc1c(F)cccc1F)S(C)(=O)=O,inactive
6,CN1CCC(Nc2nc(Nc3ccc(Oc4ccccc4)cc3)c3c(=O)[nH]cc(Br)c3n2)CC1,inactive
7,COc1cccc(-c2ccc([C@@H](Oc3cc(-c4ccc(C[C@H](N)C(=O)O)cc4)nc(N)n3)C(F)(F)F)cc2)c1,inactive
8,O=C(O)c1cc(N(Cc2ccc(C3CCCCC3)cc2)C(=O)c2ccc(Oc3ccccc3)cc2)ccc1O,inactive
9,CCCCCCOc1cc2c(cc1N(C)c1ncc(C(=O)O)cn1)C(C)(C)CCC2(C)C,inactive
10,CCCN1CCC[C@@H](c2cccc(S(C)(=O)=O)c2)C1,inactive
11,Cc1c(C(=O)NCc2cccnc2)nn(-c2ccc(Cl)cc2Cl)c1-c1ccc(Cl)cc1,inactive
12,CC(C)c1nnc(-c2ccc(-c3ccccc3)nc2)n1-c1cccc2nonc12,inactive
13,CC1(C(=O)Nc2ccc(F)nc2)CCCN1c1nc(Nc2cc(C3CC3)[nH]n2)c2cccn2n1 (stereo not given),inactive
14,Cc1cc(-c2nncc3c(C(C)(C)C)c(OCc4ncnn4C)nn23)no1,inactive
15,COc1ccc(C(=O)N(CCC(C)C)Cc2nc(C)c(C)n2Cc2ccccc2C)c(OC)c1,inactive
16,Cc1nc2cc(-c3cc(F)cc(C#N)c3)ccc2s1,inactive
17,O=C(NS(=O)(=O)c1ccc(Br)s1)c1ccc(Cl)cc1Cl,inactive
18,O=C(O)Cc1ccc2oc(-c3ccc(NC(=O)/C=C/c4ccc(Br)cc4)c(F)c3)nc2c1,inactive
19,CN(CC(=O)N(Cc1ccc(C2CCCCC2)cc1)c1ccc(C(=O)O)cc1)S(=O)(=O)c1c(F)c(F)c(F)c(F)c1F,inactive
20,CC(C)C(=O)c1cn(CC(=O)COc2ccc(Oc3ccccc3)cc2)c2ccc(C(=O)O)cc12,inactive

row,Compound,Potency
1,CC(C)(C#N)c1ccc(N2C(=O)OCc3cnc4ccc(-c5cnc6ccccc6c5)cc4c32)cc1,inactive
2,CC[C@H]1OC(=O)C[C@@H](O)[C@H](C)[C@@H](O[C@@H]2O[C@H](C)[C@@H](O)[C@H](N(C)C)[C@H]2O)[C@@H](CCN2C[C@H](C)C[C@H](C)C2)C[C@@H](C)C(=O)/C=C/C(C)=C/[C@@H]1CO[C@@H]1O[C@H](C)[C@@H](O)[C@@H](OC)[C@H]1OC,inactive
3,CCOC(=O)CNC(=O)[C@@H]1CCCN1C(=O)Cc1ccccc1 (PhAc-Pro-Gly-OEt),inactive
4,C(#Cc1cccc(CN2CCOCC2)c1)CCN1CCCCC1,inactive
5,COc1cc(-n2cnc3cc(-c4ccc(Cl)cc4)sc3c2=O)ccc1OCCN1CCCC1,inactive
6,COc1ccc(C2Sc3ccccc3N(CCN(C)C)C(=O)C2OC(C)=O)cc1 (stereo not given),inactive
7,COc1cc(Nc2nc3ccccc3nc2NS(=O)(=O)c2cccc(NC(=O)c3ccc(C)c(OC)c3)c2)cc(OC)c1,inactive
8,CN(C)S(=O)(=O)c1ccc(NC(=S)N2CCC(C(O)(c3ccccc3)c3ccccc3)CC2)cc1,inactive
9,COc1cc(NC(=O)c2cc(C3CC3)on2)c(OC)cc1Cl,inactive
10,FC(F)(F)c1cc(C(F)(F)F)c2ccc3nc(-c4nnco4)cn3c2n1,inactive
11,O=C(CCc1nnc2n(Cc3ccc(Cl)cc3)c(=O)c3ccccc3n12)NCCC1=CCCCC1,inactive
12,Cn1c2ccc(F)cc2c2c(C(=O)N3CCCC3)cn(-c3ccccc3)c(=O)c21,inactive
13,COCc1c(Cl)ccc2c1CC[C@H]2c1ncc[nH]1,inactive
14,Clc1ccccc1CNCC1CCC(CNCc2ccccc2Cl)CC1 (stereo not given),inactive
15,CN(C)c1nc(Cc2ccc(NC(=O)c3ccc(C(F)(F)F)cc3)cc2)nc(N(C)C)c1CC(=O)O,inactive
16,Cc1cccc2c1CC[C@H](CN1CCC(c3c(Cl)cccc3Cl)CC1)C[C@@H]2O,inactive
17,Cc1cc(C)c(-c2csc(NC(=O)c3ccccc3)n2)c(C)c1,inactive
18,CS(=O)(=O)Nc1ccc2oc3c(OC(F)F)ccc(C(=O)Nc4c(Cl)cncc4Cl)c3c2c1,inactive
19,CN(C)CCn1cc(-c2ccc(F)cc2)c(-n2cccc2)n1,inactive
20,CN(C)C(=O)NC1(c2ccccc2)CCN(CCC[C@]2(c3ccc(Cl)c(Cl)c3)CCCN(C(=O)c3ccccc3)C2)CC1,inactive

# Biological target: Retinaldehyde dehydrogenase 3 (Homo sapiens) (UniProt P47895)
# Test: qHTS for Inhibitors of the Aldehyde Dehydrogenase Family (ALDH1A3) Validation screen (AID 2061312); note: nearly all actives have a fitted effect of over 45% in size; note: potency is the fitted concentration of half-maximal effect
# Details: ALDH1A3 enzyme inhibition qHTS validation, fluorescence; series mostly up to 84.7 µM
row,Compound,Potency
1,COc1ccccc1N1CCN(CCCCNC(=O)c2ccc(-c3cscn3)cc2)CC1,inactive
2,CO[C@@H]1[C@@H](O[C@H]2O[C@@H](C)[C@H](O[C@@H]3C[C@](C)(O)[C@H](O)[C@@H](C)O3)[C@@H](N(C)C)[C@@H]2O)[C@@H](CC=O)C[C@@H](C)[C@@H](O[C@H]2CC[C@H](N(C)C)[C@H](C)O2)/C=C/C=C/C[C@@H](C)OC(=O)C[C@H]1O,inactive
3,CCOc1ccc(-c2nc(-c3cccc4c3CCC4NCCO)no2)cc1OCC (stereo not given),inactive
4,CC(C)Nc1nc(Nc2ccccc2)nc(-c2ccccc2)n1,inactive
5,Cc1ccc(Cl)cc1N(CC(=O)Nc1c(F)cccc1F)S(C)(=O)=O,inactive
6,CN1CCC(Nc2nc(Nc3ccc(Oc4ccccc4)cc3)c3c(=O)[nH]cc(Br)c3n2)CC1,inactive
7,COc1cccc(-c2ccc([C@@H](Oc3cc(-c4ccc(C[C@H](N)C(=O)O)cc4)nc(N)n3)C(F)(F)F)cc2)c1,inactive
8,O=C(O)c1cc(N(Cc2ccc(C3CCCCC3)cc2)C(=O)c2ccc(Oc3ccccc3)cc2)ccc1O,inactive
9,CCCCCCOc1cc2c(cc1N(C)c1ncc(C(=O)O)cn1)C(C)(C)CCC2(C)C,inactive
10,CCCN1CCC[C@@H](c2cccc(S(C)(=O)=O)c2)C1,inactive
11,Cc1c(C(=O)NCc2cccnc2)nn(-c2ccc(Cl)cc2Cl)c1-c1ccc(Cl)cc1,inactive
12,CC(C)c1nnc(-c2ccc(-c3ccccc3)nc2)n1-c1cccc2nonc12,inactive
13,CC1(C(=O)Nc2ccc(F)nc2)CCCN1c1nc(Nc2cc(C3CC3)[nH]n2)c2cccn2n1 (stereo not given),inactive
14,Cc1cc(-c2nncc3c(C(C)(C)C)c(OCc4ncnn4C)nn23)no1,inactive
15,COc1ccc(C(=O)N(CCC(C)C)Cc2nc(C)c(C)n2Cc2ccccc2C)c(OC)c1,inactive
16,Cc1nc2cc(-c3cc(F)cc(C#N)c3)ccc2s1,inactive
17,O=C(NS(=O)(=O)c1ccc(Br)s1)c1ccc(Cl)cc1Cl,inactive
18,O=C(O)Cc1ccc2oc(-c3ccc(NC(=O)/C=C/c4ccc(Br)cc4)c(F)c3)nc2c1,inactive
19,CN(CC(=O)N(Cc1ccc(C2CCCCC2)cc1)c1ccc(C(=O)O)cc1)S(=O)(=O)c1c(F)c(F)c(F)c(F)c1F,inactive
20,CC(C)C(=O)c1cn(CC(=O)COc2ccc(Oc3ccccc3)cc2)c2ccc(C(=O)O)cc12,inactive

row,Compound,Potency
1,CC(C)(C#N)c1ccc(N2C(=O)OCc3cnc4ccc(-c5cnc6ccccc6c5)cc4c32)cc1,inactive
2,CC[C@H]1OC(=O)C[C@@H](O)[C@H](C)[C@@H](O[C@@H]2O[C@H](C)[C@@H](O)[C@H](N(C)C)[C@H]2O)[C@@H](CCN2C[C@H](C)C[C@H](C)C2)C[C@@H](C)C(=O)/C=C/C(C)=C/[C@@H]1CO[C@@H]1O[C@H](C)[C@@H](O)[C@@H](OC)[C@H]1OC,inactive
3,CCOC(=O)CNC(=O)[C@@H]1CCCN1C(=O)Cc1ccccc1 (PhAc-Pro-Gly-OEt),inactive
4,C(#Cc1cccc(CN2CCOCC2)c1)CCN1CCCCC1,20 µM (active)
5,COc1cc(-n2cnc3cc(-c4ccc(Cl)cc4)sc3c2=O)ccc1OCCN1CCCC1,inactive
6,COc1ccc(C2Sc3ccccc3N(CCN(C)C)C(=O)C2OC(C)=O)cc1 (stereo not given),inactive
7,COc1cc(Nc2nc3ccccc3nc2NS(=O)(=O)c2cccc(NC(=O)c3ccc(C)c(OC)c3)c2)cc(OC)c1,inactive
8,CN(C)S(=O)(=O)c1ccc(NC(=S)N2CCC(C(O)(c3ccccc3)c3ccccc3)CC2)cc1,inactive
9,COc1cc(NC(=O)c2cc(C3CC3)on2)c(OC)cc1Cl,inactive
10,FC(F)(F)c1cc(C(F)(F)F)c2ccc3nc(-c4nnco4)cn3c2n1,inactive
11,O=C(CCc1nnc2n(Cc3ccc(Cl)cc3)c(=O)c3ccccc3n12)NCCC1=CCCCC1,inactive
12,Cn1c2ccc(F)cc2c2c(C(=O)N3CCCC3)cn(-c3ccccc3)c(=O)c21,inactive
13,COCc1c(Cl)ccc2c1CC[C@H]2c1ncc[nH]1,inactive
14,Clc1ccccc1CNCC1CCC(CNCc2ccccc2Cl)CC1 (stereo not given),inactive
15,CN(C)c1nc(Cc2ccc(NC(=O)c3ccc(C(F)(F)F)cc3)cc2)nc(N(C)C)c1CC(=O)O,inactive
16,Cc1cccc2c1CC[C@H](CN1CCC(c3c(Cl)cccc3Cl)CC1)C[C@@H]2O,inactive
17,Cc1cc(C)c(-c2csc(NC(=O)c3ccccc3)n2)c(C)c1,inactive
18,CS(=O)(=O)Nc1ccc2oc3c(OC(F)F)ccc(C(=O)Nc4c(Cl)cncc4Cl)c3c2c1,inactive
19,CN(C)CCn1cc(-c2ccc(F)cc2)c(-n2cccc2)n1,inactive
20,CN(C)C(=O)NC1(c2ccccc2)CCN(CCC[C@]2(c3ccc(Cl)c(Cl)c3)CCCN(C(=O)c3ccccc3)C2)CC1,inactive
